Measurements reported in PubChem BioAssay AID504834 (National Center for Advancing Translational Sciences (NCATS), 2011).
About 22,000 (6.9%) of roughly 320,000 compounds were called active. About 27% were inconclusive and are not listed. Calls come from the whole dose curve; as a rule, active = well fitted inhibition curve with a large enough effect; inconclusive = small, poorly fitted or top-dose-only effect, or another doubt; inactive = no such curve, though single readings can be large or run the other way. The full list was thinned out, with actives kept by preference.

Assay: Primary qHTS for delayed death inhibitors of the malarial parasite plastid, 96 hour incubation
Details: P. falciparum luciferase reporter growth; series mostly up to 28.7 µM; activity change, negative = inhibition: at the top concentration
In short: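 Two-generation exposure (96 h) targets delayed-death phenotype. Reporter parasites carrying integrated firefly luciferase, in red cells at 2% hematocrit and 0.05% parasitemia final, kept at 37 C, 5% CO2; luminescence loss indicates inhibition.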
% is set by controls: 0 for no effect and ±100 for the full control effect; potency is the fitted concentration of half-maximal effect.

Compound	activity change, negative = inhibition	Potency
Cc1nnsc1C(=O)NCc1c(F)cccc1Cl	6.81% (inactive)	
CCOC(=O)c1cc(NC(=O)c2cccnc2)cc(C(=O)OCC)c1	-1.24% (inactive)	
Cc1nc2ccc(S(=O)(=O)N(C)CC(=O)NC(C)c3ccccc3)cc2s1 (stereo unspecified)	25.8% (inactive)	
Cn1c(SCC(=O)N2CCCC2)nnc1-c1ccc2c(c1)OCO2	-17.5% (inactive)	
COc1cccc(CNC(=O)c2nnn(CC(=O)Nc3cc(C)ccc3C)c2N)c1		11.7 µM (active)
O=C(CNC(=O)c1ccccc1Br)NCCSc1ccc(Br)cc1	9.38% (inactive)	
O=S(=O)(c1ccc(Br)c2ccccc12)N1CCOCC1	-21.3% (inactive)	
COC(=O)c1sc(N)c(C(=O)OC)c1COC(=O)CNS(=O)(=O)c1ccc(C)cc1	7.76% (inactive)	
COc1cccc(CNC(=O)c2n[nH]c3ccccc23)c1	82.7% (inactive)	
O=C(COc1ccc(-n2cnnn2)cc1)Nc1ccccc1Cl	7.51% (inactive)	
CC[C@H](C)C(=O)N[C@H]1CCCN1C(=O)/C=C/c1ccccc1	41% (inactive)	
COc1ccc(/C=N/NC(=O)c2ccc(Cl)cc2)cc1COC(C)=O	13.5% (inactive)	
O=C(CCNC(=O)C1CCN(S(=O)(=O)c2ccccc2)CC1)NC1CC1	41.2% (inactive)	
COc1cc2c(cc1OC)CN(C(=O)c1ccc(S(=O)(=O)N3CCCCCC3)cc1)CC2		0.465 µM (active)
COc1ccc(C(=O)NC(=S)NC2CCCCC2)cc1	-0.349% (inactive)	
COc1ccccc1OCC(=O)OCc1cc(-c2ccco2)on1	30.4% (inactive)	
CC1CN(C(=O)CCC(=O)NC2CCN(Cc3ccccc3)CC2)c2ccccc2O1 (stereo unspecified)	4.48% (inactive)	
COc1ccc(N(C)S(=O)(=O)c2ccc3c(c2)CC(C)N3C(=O)C2CC2)c(OC)c1 (stereo unspecified)	11.3% (inactive)	
COc1cc(NC(=O)C2CCN(c3cnccn3)CC2)cc(OC)c1		2.62 µM (active)
Cc1c(OC(C)C(=O)N[C@@H](Cc2ccccc2)C(=O)O)ccc2c3c(c(=O)oc12)CCCC3 (stereo partly specified)	87.3% (inactive)	
Cc1cc(C)cc(OCC(=O)NC(C)c2ccccc2)c1 (stereo unspecified)	-4.04% (inactive)	
COc1ccc(NC(=O)CCCN2C(=O)C(c3ccccc3)Oc3cccnc32)cc1 (stereo unspecified)	100% (inactive)	

Compound	activity change, negative = inhibition	Potency
Cc1sc2ncn(CC(=O)NCCN(C)C)c(=O)c2c1S(=O)(=O)N1CCC(C)CC1	8.01% (inactive)	
Cc1ccc2[nH]c3c(=O)n(CC(=O)NCCc4ccc(Cl)cc4)ncc3c2c1		13.1 µM (active)
Cc1cc2nc3n(c2cc1C)CC1CC(C(=O)NCCC(C)C)N(C)C31 (stereo unspecified)	-1.98% (inactive)	
CC(Oc1cc2oc(=O)c3c(c2cc1Cl)CCCC3)C(=O)NCc1ccncc1 (stereo unspecified)	-24.1% (inactive)	
CCc1nc(Nc2ccc(NC(C)=O)cc2)c2oc3ccccc3c2n1	-16.9% (inactive)	
CCn1c(=O)c2cc(C(=O)Nc3cccc(C(C)=O)c3)sc2c2ccccc21	0.375% (inactive)	
CC(=O)Nc1cccc(C(=O)OCN2C(=O)c3ccccc3C2=O)c1	-2.17% (inactive)	
CC(=O)NC(=O)c1ccccc1O		5.36 µM (active)
CCN(CC)c1ccc(NC(=O)CN2CCN(c3ccccn3)CC2)cc1	33.8% (inactive)	
OCCC1CN(Cc2ccc3nsnc3c2)CCN1C1CCCCC1 (stereo unspecified)		10.4 µM (active)
Cc1ccc2nc(N3CCN(C(=O)c4ccco4)CC3)sc2c1	-9.37% (inactive)	
COc1ccc(C(=O)Nc2sc(C)c(C)c2CN2CCOCC2)cc1	48.4% (inactive)	
CCCS(=O)(=O)Nc1ccc(-c2cn3c(n2)SCC3)cc1	60.1% (inactive)	
COc1ccc(CNC(=O)COC(=O)CCS(=O)(=O)c2ccc(C)cc2)cc1OC	3.65% (inactive)	
COCCNC(=O)c1ccc2c(c1)ncn2-c1ccc(C)c(Cl)c1	11.4% (inactive)	
CCOc1ccc(C(=O)Nc2c3c(nn2-c2ccccc2)CS(=O)(=O)C3)cc1	-17.2% (inactive)	
COP(=O)(NS(=O)(=O)c1ccccc1)OC		5.22 µM (active)
COc1ccc(C(=O)N2CCCC(C(=O)c3ccccc3OC)C2)cc1OC (stereo unspecified)	-26.1% (inactive)	
CCOc1ccccc1NC(=S)N1CCN(c2cccc(C)c2C)CC1		1.65 µM (active)
COc1ccccc1CCNC(=O)CN1C(=O)NC2(CCCC2)C1=O	-0.162% (inactive)	
CCOc1ccc(NS(=O)(=O)c2ccc(Cl)c(C(=O)N(C)Cc3cccnc3)c2)cc1	-18.3% (inactive)	
CCOC(=O)C1CCN(C(=O)CSc2cc(=O)n(C)c3ccccc23)CC1		2.33 µM (active)

Compound	activity change, negative = inhibition	Potency
CC(C)NC(=O)COCc1cc(-c2ccc3c(c2)OCO3)on1	-15.2% (inactive)	
COc1ccc(C(CC(=O)Nc2ccc(C)cc2)NC(=O)C(F)(F)F)cc1 (stereo unspecified)	22.6% (inactive)	
CN(Cc1cccnc1)C(=O)c1cc(COc2ccc3ncccc3c2)on1	-0.897% (inactive)	
O=[N+]([O-])c1ccc(NC(=S)N2CCN(c3ccccn3)CC2)cc1	0% (inactive)	
O=C(Nc1cccc(Cl)c1)C1CCCN(c2cnccn2)C1 (stereo unspecified)	28.4% (inactive)	
CC(C)(C)NC(=O)C(c1ccc(Cl)cc1)N(CCO)C(=O)c1snc(C(N)=O)c1N (stereo unspecified)	202% (inactive)	
COc1ccc(Nc2cc(=O)oc3ccccc23)cc1		2.62 µM (active)
CCCN1C2CCCC1CC(NC(=O)NC13CC4CC(CC(C4)C1)C3)C2 (stereo unspecified)	-27.6% (inactive)	
CCOC(=O)c1c(C)[nH]c(C(=O)NCCN2CCOCC2)c1C	7.52% (inactive)	
COC(=O)C1=C(c2ccc(F)cc2F)C[C@@H]2CC[C@H]1N2C(=O)NC1CC1	39.5% (inactive)	
Cc1cc2c(cc1C)N(C(=O)CN1C(=O)c3ccccc3C1=O)C(C)(C)c1ssc(=S)c1-2		8.28 µM (active)
Cc1cccc(N2CCN(C(=O)c3cnn4c(C(F)F)cc(-c5ccccc5)nc34)CC2)c1C	-5% (inactive)	
CCOc1ccc(N(CC(=O)Nc2cccc(OC)c2)S(C)(=O)=O)cc1	-19.7% (inactive)	
Cc1ccc(C)c(CN2CCC(CNC(=O)Nc3ccc(C)c(F)c3)CC2)c1	36.5% (inactive)	
COc1ccc(NC(=O)N2CCC(Cc3ccccc3)CC2)cc1	151% (inactive)	
CC1=C(C(=O)OCC2CCCCC2)C(c2ccc(F)cc2)NC(=O)N1 (stereo unspecified)	1.16% (inactive)	
Cc1cccc(C(=O)NCCCN(C)CCCNC(=O)c2cccc(C)c2)c1	64.7% (inactive)	
O=C(Cc1ccccc1Cl)N1CCN(c2ccccn2)CC1	1.61% (inactive)	
CCCCSc1nnc2c(n1)OC=Nc1ccccc1-2	23.8% (inactive)	
CSc1ccc(CNC(=O)c2ccc(NC(=O)C3=CSCCO3)cc2)cc1		7.38 µM (active)
CCOC(=O)C1=C(C)Nc2sc(C(=O)c3ccc(Br)cc3)c(N)c2C1c1ccc(C(=O)OC)cc1 (stereo unspecified)		6.57 µM (active)
O=C(N/N=C/c1cccc(Br)c1)c1ccc(N2CCCC2=O)cc1	11.4% (inactive)	

Compound	activity change, negative = inhibition	Potency
COc1cccc(CNC(=O)COC(=O)CN2C(=O)NC3(CCCCC3C)C2=O)c1 (stereo unspecified)	5.85% (inactive)	
CC1CCCCN1S(=O)(=O)c1ccc(C(=O)Nc2nnc(-c3cccs3)o2)cc1 (stereo unspecified)	-0.7% (inactive)	
COc1ccc(OC)c(S(=O)(=O)N(C)CC(=O)N2CCN(c3ccccc3)CC2)c1	3.74% (inactive)	
Cc1nn(CC(=O)Nc2ccc(F)cc2)c(=O)c2ccccc12	19.5% (inactive)	
C/C(=N\NC(=O)c1ccc2ccccc2c1)c1cccnc1	18.6% (inactive)	
CC(C)OCCCNc1ncnc2c1[nH]c1ccc(F)cc12		0.185 µM (active)
Cc1cc(C)n(S(=O)(=O)c2cccc([N+](=O)[O-])c2)n1	-17.8% (inactive)	
O=C(NCCN1CCOCC1)Nc1cccc(Cl)c1	105% (inactive)	
O=C(Nc1ccc(C(=O)NCc2ccccc2Cl)cc1)C1=CSCCO1	-3.26% (inactive)	
Cc1cc2oc(=O)cc(CN(C)Cc3ccc(OC(F)F)cc3)c2cc1Cl		2.62 µM (active)
COc1cccc(NC(=O)CN(C)CC(=O)c2c(N)n(Cc3ccccc3)c(=O)n(C)c2=O)c1	-24.5% (inactive)	
CCOc1ccccc1NC(=O)Cc1cccs1	341% (inactive)	
CC(C)Cc1nnc(NC(=O)CCC(=O)Nc2ccc3cn[nH]c3c2)s1	107% (inactive)	
N#CCC(=O)Nc1ccc(C(=O)OCC(=O)Nc2sc3c(c2C#N)CCCC3)cc1	61.4% (inactive)	
COc1ccc(CCNC(=O)NS(=O)(=O)c2ccc(C)cc2)cc1OC	15.1% (inactive)	
COc1ccc(C(=O)NCc2nnc(SCC(=O)NC3=NCCS3)n2C)cc1	16.2% (inactive)	
CCOC(=O)CCNC(=O)N1CCCC(C(=O)c2ccccc2SC)C1 (stereo unspecified)	-6.64% (inactive)	
COc1cccc(CN2CCCC(C(=O)c3ccccc3SC)C2)c1O (stereo unspecified)		1.65 µM (active)
COc1ccc(NC(=O)N2CCCC(C(=O)Nc3ccccc3OC)C2)cc1 (stereo unspecified)	-1.69% (inactive)	
O=S(=O)(NCCc1ccccc1)c1ccccc1	38.7% (inactive)	
CCN(CC(=O)NCc1cccs1)S(=O)(=O)c1ccc(NC(C)=O)cc1	-23.3% (inactive)	
O=C(CSc1nnc(CN2CCCC2)n1-c1ccc(F)cc1)c1ccc2c(c1)OCO2	29.9% (inactive)	

Compound	activity change, negative = inhibition	Potency
O=C1C2CCCN2C(=O)N1CCCCN1CCN(c2cccc(C(F)(F)F)c2)CC1 (stereo unspecified)		13.1 µM (active)
N#CC1=C(N)OC2=C(C(=O)CCC2)C1C1CC=CCC1 (stereo unspecified)	40.6% (inactive)	
CC(=O)Oc1cc2c(C(=O)NCCN3CCOCC3)c(C)oc2c2ccccc12	15.9% (inactive)	
CC1CCC2CCCCC2N1C(=O)c1cc([N+](=O)[O-])cc([N+](=O)[O-])c1 (stereo unspecified)	-2.82% (inactive)	
CSc1ccccc1OCc1cc(C(=O)N(C)CCc2c(C)n[nH]c2C)no1	-0.638% (inactive)	
O=C(Nc1ccc(Br)cc1)C1CCC(=O)N1Cc1ccccc1Cl (stereo unspecified)		10.4 µM (active)
CCC(CC)COC(=O)C1=C(C)NC(=O)NC1c1ccc([N+](=O)[O-])cc1 (stereo unspecified)		4.65 µM (active)
COc1ccc(C(CNC(=O)COc2ccc([N+](=O)[O-])cc2)N2CCCCC2)cc1 (stereo unspecified)	-21.8% (inactive)	
COc1ccc(C)cc1NC(=O)NCc1ccccn1	14.6% [at 5.75 µM] (inactive)	
Cc1ccc(S(=O)(=O)N(C)CC(=O)OCC(=O)Nc2ccccc2)cc1	51.8% (inactive)	
CCOc1ccc(N2C(=O)CSC2=NC#N)cc1	-2.8% (inactive)	
COCCCN1C(=O)c2ccc(C(=O)OCC(=O)NCc3ccccc3OC)cc2C1=O	2.31% (inactive)	
CCc1ccc(C(=O)OCC(=O)Nc2cccc(S(=O)(=O)NC3=NCCCCC3)c2)cc1		10.4 µM (active)
O=C(Nc1cccc(S(=O)(=O)NC2=NCCC2)c1)C1CCCCC1	-0.475% (inactive)	
CCOc1ccccc1-c1cc(C(=O)N/N=C(\C)c2cccnc2)c2ccccc2n1	2.86% (inactive)	
CCCS(=O)(=O)N1CCN=C1SCc1cccc(F)c1	-15.9% (inactive)	
COc1ccc(NC(=O)CN(C)C(=O)Cc2coc3cc(C)c(C)cc23)cc1	-1.57% (inactive)	
COc1cccc(C(=O)NNC(=O)c2cccc(F)c2)c1		0.37 µM (active)
